High-throughput results deposited in PubChem BioAssay by National Center for Advancing Translational Sciences (NCATS).
Compounds with a hit are over-represented: about 12% of the library has one in this group of screens.
BAZ2B inh: blocks human BAZ2B. AlphaScreen BAZ2B-H3K14Ac peptide displacement. Potency, µM (series often up to 114 µM), for inactives: at the top dose activity change, negative = inhibition, usual class: inhibitors. 360,000 tested, 4.4% active. Q9UIF8; further: on the % scale 0 is the no-effect control and ±100 the full control effect; nearly all actives have a fitted effect of over 60% in size
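BAZ2B (50 nM) with biotin-H3(5-23)K14Ac peptide (50 nM) in PBS pH 7.4, 0.01% Tween-20, preformed 30 min, then compound 30 min at room temperature; top concentration 110uM. AlphaScreen streptavidin donor/nickel chelate acceptor beads (10 ug/mL final), 20 min dark, signal read.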
G9a block: inhibitors of human histone lysine methyltransferase G9a; 350,000 tested, 8.8% active; G9a H3K9 monomethylation, AlphaScreen, 2 h; Q96KQ7; Potency, µM (series often up to 102 µM), without a hit: top-dose activity, negative = inhibition, most hits filed as inhibitors; AID 504332; further: on the % scale 0 is the no-effect control and ±100 the full control effect; nearly all actives have a fitted effect of over 75% in size
Target sequence (Q96KQ7 913-1193 limits assumed): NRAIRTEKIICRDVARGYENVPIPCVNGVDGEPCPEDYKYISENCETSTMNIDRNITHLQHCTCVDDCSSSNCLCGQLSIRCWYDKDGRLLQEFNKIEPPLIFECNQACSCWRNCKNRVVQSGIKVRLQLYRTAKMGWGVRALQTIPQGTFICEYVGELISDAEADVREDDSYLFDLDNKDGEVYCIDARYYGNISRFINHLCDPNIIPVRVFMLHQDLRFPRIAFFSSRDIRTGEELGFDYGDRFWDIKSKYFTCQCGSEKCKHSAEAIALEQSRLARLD
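Using a bead-based AlphaScreen, monomethylated H3K9 product from 2 h room-temperature reactions (G9a 20 nM, peptide 500 nM, SAM 20 uM) was detected with 0.5 ug/mL rabbit anti-H3K9me1 antibody.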
Sfp PPTase inh: Sfp phosphopantetheinyl transferase inhibition; Potency, µM, for the others: largest response in the series, negative = inhibition, hits mostly inhibitors; Q9F4F7; Biochemical Sfp PPTase activity, qHTS; 310,000 tested, 3.5% active;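 further: the enzyme is Sfp with the accession as filed and its product quenches rhodamine fluorescence; 0% = enzyme reaction without inhibitor and -100% = no enzyme wells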
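Buffer: 50 mM Hepes-Na pH 7.6, 10 mM MgCl2, 0.01% Nonidet P-40, 0.01% BSA. Enzyme 15 nM, pre-exposed to compound 15 min; substrates then added and fluorescence change tracked over 30 min.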
JMJD2A Tudor inh: blocks the human JMJD2A Tudor domain; AlphaScreen JMJD2A-Tudor / H3K4me3 peptide binding; 390,000 tested, 4.4% active; AID 504339; O75164; Potency, µM (titrated, usually from 114 µM), for the others: at the top dose activity change, negative = inhibition, most hits filed as inhibitors; further: on the % scale 0 is the no-effect control and ±100 the full control effect; nearly all actives have a fitted effect of over 50% in size
HP1b binding inh: inhibitors of HP1-beta chromodomain binding to methylated histone tails | P83916 | AlphaScreen HP1-beta / biotin-H3K9me3 peptide binding | Potency, µM (titrated, usually from 114 µM), for inactives: top-dose activity change, negative = inhibition, hits mostly inhibitors | 390,000 tested, 0.56% active | AID 540317; further: nearly all actives have a fitted effect of over 70% in size
Target sequence (P83916 whole entry, looked up): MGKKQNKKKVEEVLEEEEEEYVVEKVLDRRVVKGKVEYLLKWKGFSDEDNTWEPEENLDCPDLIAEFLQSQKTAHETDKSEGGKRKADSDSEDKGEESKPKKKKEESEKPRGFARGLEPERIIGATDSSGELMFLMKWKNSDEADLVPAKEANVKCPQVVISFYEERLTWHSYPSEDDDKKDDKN
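Compound inhibition of the preformed complex between 50 nM HP1-beta and 50 nM biotinylated H3K9me3 peptide was read by AlphaScreen. Buffer was PBS pH 7.4 with 0.01% Tween-20. Incubations ran 30 min at room temperature, with 10 ug/mL donor/acceptor beads.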
* marks the source's active call; other numbers are inactive results; u = inconclusive; x = no result shown; [ ] = another dose, or the depositor's remark. The call rests on the fitted dose curve; in most records, active means well fitted curve in the direction sought with a large enough effect; inconclusive means small, poorly fitted or top-dose-only effect, or another doubt; inactive means no such curve, though single readings can be large; an effect the other way counts as inactive or inconclusive. Potency means the concentration at half of the fitted maximal effect.

SMILES	BAZ2B inh	G9a block	Sfp PPTase inh	JMJD2A Tudor inh	HP1b binding inh
O=C(CSc1n[nH]c(-c2ccncc2)n1)Nc1ccccc1Cl	7.0%	50.1µM*	x	-7.5%	8.1%
Cc1ccc(S(=O)(=O)N[C@H]2COC(=O)[C@@H](C)COC(=O)[C@H](C)NC(=O)C/C=C\[C@H]2C)cc1	x	x	10.5%	x	x
C(#Cc1ccccc1)C[N+]1(CC#Cc2ccccc2)CCCCC1	-38.3%	-32.6%	13.3%	44.7µM*	4.7%
CCNc1ccc(S(=O)(=O)NCCN(C)C)cc1[N+](=O)[O-]	x	-4.4%	7.6%	0.0%	9.2%
Cc1cc2c(s1)c1cnn(Cc3cc(F)c(F)c(F)c3F)c(=O)c1n2C	x	x	x	-8.2%	x
CC(=O)c1ccc(N2CCN(C(=O)CCCn3c(=O)[nH]c4ccsc4c3=O)CC2)cc1	-11.4%	9.5%	7.4%	-11.0%	-3.8%
Cc1[nH]c2ccc(-c3n[nH]c(=S)n3-c3ccc(Br)cc3)cc2c1C	u	-0.6%	12.8%	-17.0%	30.3%
COc1ccc2c(c1)-c1nc(NC(=O)c3cc(OC)c(OC)c(OC)c3)sc1CC2	-19.5%	u	x	-31.6%	27.0%
COc1cc(/C=C2\CCCc3c2nc2ccccc2c3C(=O)O)cc([N+](=O)[O-])c1O	56.2µM*	39.8µM*	11.6%	u	u
CCC(CC)c1nnc(NC(=O)Cc2ccccc2[N+](=O)[O-])s1	-28.1%	39.8µM*	12.4%	-12.7%	-9.4%
CCOC(=O)c1c(C)oc2c1c(CN1CCN(C(=O)OCC)CC1)c(O)c1ccccc12	u	3.16µM*	-20.5%	u	-26.5%
Cc1ccc(NC2=C(N3CCOCC3)C(=O)c3ccccc3C2=O)cc1	14.1µM*	u	-8.8%	14.1µM*	12.6µM*
O=C(Cc1ccccc1Cl)Nc1cc(S(=O)(=O)N2CCOCC2)ccc1N1CCOCC1	17.0%	3.55µM*	x	-15.8%	17.3%
O=C(CCC1CCCN(C(=O)CCC(F)(F)F)C1)NCc1ccc(F)c(F)c1 (stereo not drawn)	-24.2%	-3.5%	-5.6%	-5.3%[57.1 µM]	45.4%
Cc1onc(-c2c(F)cccc2Cl)c1C(=O)NCc1ccco1	-30.3%	-18.4%[59 µM]	14.6%	5.2%	30.6%
CC(=O)N(c1ccc2oc(=O)sc2c1)S(=O)(=O)c1cccc2cccnc12	-19.3%	22.4µM*	-12.7%	-12.0%	22.3%
COc1ccc(CNC(=O)COC(=O)c2ccco2)cc1	-8.3%	x	6.4%	-9.7%	29.5%
O=c1cc(CN2CCc3ccccc3C2)nc2sccn12	6.6%	79.4µM*	-6.8%	-5.6%	41.9%
CCC1CCCCN1C(=S)NC(=O)c1ccc(F)c(S(=O)(=O)N2CCOCC2)c1 (stereo not drawn)	-37.3%	44.7µM*	-16.4%	-20.3%	8.2%
Cc1cc2c(s1)c1cnn(Cc3cc(F)c(F)cc3F)c(=O)c1n2C	x	x	x	-15.8%	x
CCC(c1ccc(O)c(O)c1)C(CC)c1ccc(O)c(O)c1 (stereo not drawn)	x	x	x	79.4µM*	u
CCC(C)NC(=O)C1CCC(CNS(=O)(=O)c2ccccc2)CC1 (stereo not drawn)	-3.4%	7.2%	21.3%	-17.1%	24.1%
C=CCC(C)(NCc1ccccc1)c1ccco1 (stereo not drawn)	50.1µM*	12.6µM*	-5.4%	2µM*	u
COc1ccc(/C=C2\SC(=S)N(CC(=O)OCC(=O)Nc3cc(Cl)cc(Cl)c3)C2=O)cc1	-37.6%	31.6µM*	20µM*	u	-4.1%
COc1ccc(S(=O)(=O)N2CCC(C(=O)N3CCc4ccccc4C3)CC2)cc1Cl	-2.6%	0.6%[59 µM]	-10.1%	-19.0%	22.7%
Cn1c(=O)c2c(nc(CN3CCN(c4ccccc4)CC3)n2CCN2CCOCC2)n(C)c1=O	-1.0%	50.1µM*	-2.8%	-12.7%	22.4%
O=C(Oc1cccc(C(=S)N2CCOCC2)c1)c1ccc([N+](=O)[O-])cc1	u	31.6µM*	-24.4%	u	u
C=C1N(C)c2cc([N+](=O)[O-])c(N)cc2C1(C)C	44.7µM*	31.6µM*	-11.6%	u	u
O=C(NCc1cccs1)c1ccc2c(c1)sc1nc(-c3ccc(F)cc3)cn12	-16.9%	10µM*	x	-19.1%	42.0%
